Reference: PubChem BioAssay AID1159580 (chemical genetic matrix, 2015)
“And” between values parts separate entries of the source, which are not always exact repeats. Equal values may be shown once. Screen size: about 5,500 compounds; about 2,000 (36%) were called active. Inconclusive results (about 18%) are left out. Rule as the data show it: active = normalized growth mostly below about 0.91 (no sharp cut-off); inconclusive = no clear call, values can overlap the other calls; inactive = mostly above about 0.92. The list shows a part of the results.

Experiment: chemical genetic growth profiling, strain panel (AID 1159580);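 also: tested at 20 µM; growth read once vehicle control cultures reached saturation at 30 °C; 1 = growth at the plate median or of vehicle wells; lower values mean less growth of the strain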
Details: S. cerevisiae deletion strains, growth OD

Measured: normalized growth

CC(=O)Oc1ccc(/C=C/c2cc(OC(C)=O)cc(OC(C)=O)c2)cc1
active: locus YDR392W, strain spt3, active compounds read low 0.668
inactive: locus YAL021C, strain ccr4, active compounds read low 0.979 | locus YAL026C, strain drs2, active compounds read low 0.984 | locus YAL030W, strain snc1, active compounds read low 0.97 | locus YBL061C, strain skt5, active compounds read low 0.976 | locus YBR009C, strain hhf1, active compounds read low 0.962 | locus YBR021W, strain FUR4, active compounds read low 0.96 | locus YBR023C, strain chs3, active compounds read low 0.975 | locus YBR171W, strain sec66, active compounds read low 0.978 | locus YBR229C, strain ROT2, active compounds read low 0.997 | locus YBR231C, strain swc5, active compounds read low 0.986 | locus YBR279W, strain paf1, active compounds read low 0.978 | locus YCL011C, strain gbp2, active compounds read low 0.972 | locus YCL016C, strain dcc1, active compounds read low 0.98 | locus YCL029C, strain bik1, active compounds read low 1.01 | locus YCL061C, strain MRC1, active compounds read low 0.953 | locus YCL069W, strain vba3, active compounds read low 0.984 | locus YCR088W, strain abp1, active compounds read low 0.979 | locus YDL005C, strain med2, active compounds read low 0.963 | locus YDL035C, strain GPR1, active compounds read low 0.984 | locus YDL040C, strain nat1, active compounds read low 0.963 | locus YDL074C, strain BRE1, active compounds read low 0.982 | locus YDL101C, strain DUN1, active compounds read low 0.993 | locus YDL134C, strain PPH21, active compounds read low 0.97 | locus YDL185W, strain tfp1, active compounds read low 1.02 | locus YDL192W, strain arf1, active compounds read low 0.997 | locus YDR001C, strain nth1, active compounds read low 0.987 | locus YDR069C, strain doa4, active compounds read low 0.966 | locus YDR101C, strain arx1, active compounds read low 0.987 | locus YDR137W, strain rgp1, active compounds read low 0.925 | locus YDR159W, strain sac3, active compounds read low 0.951 | locus YDR162C, strain NBP2, active compounds read low 0.977 | locus YDR195W, strain ref2 0.985 | locus YDR297W, strain sur2, active compounds read low 0.979 | locus YDR318W, strain mcm21, active compounds read low 0.986 | locus YDR334W, strain swr1, active compounds read low 0.981 | locus YDR335W, strain msn5, active compounds read low 0.987 | locus YDR388W, active compounds read low 1 | locus YDR502C, strain sam2, active compounds read low 0.999 | locus YEL003W, strain gim4, active compounds read low 0.969 | locus YEL037C, strain rad23, active compounds read low 0.983 | locus YEL061C, strain CIN8 (second series), active compounds read low 0.99 | locus YEL061C, strain CIN8, active compounds read low 0.999 | locus YER015W, strain faa2, active compounds read low 0.974 | locus YER016W, strain bim1, active compounds read low 0.976 | locus YER110C, active compounds read low 1.01 | locus YER111C, strain swi4, active compounds read low 0.976 | locus YER155C, strain BEM2 (second series), active compounds read low 0.924 | locus YER155C, strain BEM2, active compounds read low 1.01 | locus YER167W, strain BCK2, active compounds read low 0.991 | locus YFR010W, strain ubp6, active compounds read low 0.985 | locus YGL078C, strain dbp3, active compounds read low 0.996 | locus YGL086W, strain mad1, active compounds read low 0.994 | locus YGL167C, strain pmr1, active compounds read low 0.978 | locus YGL173C, strain kem1, active compounds read low 0.961 | locus YGL227W, strain vid30, active compounds read low 0.982 | locus YGL240W, strain doc1, active compounds read low 0.942 | locus YGL248W, strain PDE1, active compounds read low 0.974 | locus YGL253W, strain hxk2, active compounds read low 0.973 | locus YGR135W, strain pre9, active compounds read low 0.977 | locus YGR229C, strain SMI1, active compounds read low 1.01 | locus YGR252W, strain gcn5, active compounds read low 0.951 | locus YHR013C, strain ard1, active compounds read low 0.978 | locus YHR027C, strain rpn1, active compounds read low 0.975 | locus YHR030C, strain SLT2, active compounds read low 1.01 and 1.03 | locus YHR079C, strain IRE1 (second series), active compounds read low 1 | locus YHR079C, strain IRE1, active compounds read low 1.03 | locus YHR094C, strain hxt1, active compounds read low 1 | locus YHR129C, strain ARP1, active compounds read low 0.985 | locus YHR142W, strain chs7, active compounds read low 0.968 | locus YHR200W, strain rpn10, active compounds read low 1.01 | locus YIL066C, strain RNR3, active compounds read low 0.965 | locus YIL073C, strain SPO22, active compounds read low 1.04 | locus YIL125W, strain kgd1, active compounds read low 1.02 | locus YIR030C, strain dcg1, active compounds read low 0.99 | locus YJL092W, strain hpr5, active compounds read low 0.977 | locus YJL095W, strain BCK1 (second series), active compounds read low 0.983 | locus YJL095W, strain BCK1, active compounds read low 0.962 and 0.998 | locus YJL115W, strain asf1, active compounds read low 0.992 | locus YJL129C, strain trk1, active compounds read low 0.978 | locus YJL134W, strain LCB3, active compounds read low 1.01 | locus YJL154C, strain vps35, active compounds read low 0.983 | locus YJL164C, strain tpk1, active compounds read low 0.96 | locus YJL166W, strain qcr8, active compounds read low 0.95 | locus YJL168C, strain set2, active compounds read low 0.997 | locus YJL187C, strain SWE1 (second series), active compounds read low 0.98 | locus YJL187C, strain SWE1, active compounds read low 0.993 | locus YJR043C, strain POL32, active compounds read low 0.979 | locus YJR066W, strain TOR1, active compounds read low 0.972 | locus YJR075W, strain HOC1, active compounds read low 0.985 | locus YKL009W, strain mrt4, active compounds read low 1.04 | locus YKL068W, active compounds read low 1 | locus YKL085W, strain MDH1 (second series), active compounds read low 0.999 | locus YKL085W, strain MDH1, active compounds read low 0.999 | locus YKL160W, strain elf1, active compounds read low 0.959 | locus YKL190W, strain CNB1, active compounds read low 1 | locus YKR001C, strain vps1, active compounds read low 0.982 | locus YKR026C, strain gcn3, active compounds read low 0.979 | locus YKR091W, strain srl3, active compounds read low 0.983 | locus YLL001W, strain dnm1, active compounds read low 0.966 | locus YLL026W, active compounds read low 0.976 | locus YLL041C, strain sdh2, active compounds read low 0.98 | locus YLR027C, strain aat2, active compounds read low 0.979 | locus YLR039C, strain RIC1, active compounds read low 0.928 | locus YLR058C, strain SHM2, active compounds read low 0.99 | locus YLR102C, strain apc9, active compounds read low 1.03 | locus YLR113W, strain HOG1, active compounds read low 0.934 | locus YLR221C, strain rsa3, active compounds read low 0.949 | locus YLR258W, strain gsy2, active compounds read low 0.957 | locus YLR262C, strain YPT6 (second series), active compounds read low 0.907 | locus YLR262C, strain YPT6, active compounds read low 0.925 | locus YLR268W, strain sec22, active compounds read low 0.999 | locus YLR320W, strain mms22, active compounds read low 0.921 | locus YLR330W, strain CHS5, active compounds read low 0.996 | locus YLR342W, strain FKS1 (second series), active compounds read low 1.01 | locus YLR342W, strain FKS1, active compounds read low 0.968 | locus YLR357W, strain rsc2, active compounds read low 0.937 | locus YLR370C, strain arc18, active compounds read low 0.981 | locus YLR371W, strain rom2, active compounds read low 0.995 | locus YLR384C, strain iki3, active compounds read low 0.959 | locus YLR418C, strain cdc73, active compounds read low 0.889 | locus YML016C, strain PPZ1, active compounds read low 0.999 | locus YML032C, strain rad52, active compounds read low 1.01 | locus YML120C, strain ndi1, active compounds read low 0.985 | locus YML124C, strain tub3, active compounds read low 0.998 | locus YMR078C, strain ctf18, active compounds read low 1.01 | locus YMR125W, strain sto1, active compounds read low 0.974 | locus YMR129W, active compounds read low 0.985 | locus YMR205C, strain PFK2, active compounds read low 0.948 | locus YMR223W, strain ubp8, active compounds read low 0.959 | locus YMR231W, strain pep5, active compounds read low 0.965 | locus YMR263W, strain SAP30, active compounds read low 0.988 | locus YMR307W, strain GAS1, active compounds read low 1.16 | locus YNL067W, strain RPL9B, active compounds read low 0.973 | locus YNL071W, strain lat1, active compounds read low 0.952 | locus YNL153C, strain GIM3, active compounds read low 0.989 | locus YNL183C, strain NPR1, active compounds read low 0.935 | locus YNL209W, strain ssb2, active compounds read low 0.984 | locus YNL233W, strain BNI4, active compounds read low 0.948 | locus YNL248C, strain rpa49, active compounds read low 0.961 | locus YNL250W, strain rad50, active compounds read low 0.998 | locus YNL271C, strain bni1, active compounds read low 1.02 | locus YNL298W, strain CLA4, active compounds read low 0.989 | locus YNL307C, strain MCK1, active compounds read low 0.977 | locus YNL322C, strain KRE1 (second series), active compounds read low 0.964 | locus YNR049C, strain mso1, active compounds read low 0.978 | locus YNR052C, strain pop2, active compounds read low 0.981 | locus YOL006C, strain TOP1, active compounds read low 0.883 | locus YOL012C, strain htz1 0.967 | locus YOL147C, strain pex11, active compounds read low 1 | locus YOR001W, strain rrp6, active compounds read low 0.96 | locus YOR061W, strain CKA2, active compounds read low 1.01 | locus YOR069W, strain VPS5, active compounds read low 1 | locus YOR070C, strain gyp1, active compounds read low 0.959 | locus YOR080W, strain dia2, active compounds read low 1.01 | locus YOR083W, strain WHI5, active compounds read low 0.958 | locus YOR106W, strain vam3, active compounds read low 0.988 | locus YOR136W, strain idh2, active compounds read low 1.01 | locus YOR144C, strain elg1, active compounds read low 1.01 | locus YOR184W, strain ser1, active compounds read low 0.904 | locus YOR231W, strain MKK1, active compounds read low 1 | locus YOR265W, strain rbl2, active compounds read low 0.968 | locus YOR270C, strain vph1, active compounds read low 0.919 | locus YOR290C, strain snf2, active compounds read low 0.944 | locus YOR316C, strain cot1, active compounds read low 1.02 | locus YPL051W, strain arl3, active compounds read low 0.98 | locus YPL055C, strain LGE1, active compounds read low 0.947 | locus YPL078C, strain atp4, active compounds read low 0.963 | locus YPL106C, strain sse1, active compounds read low 0.91 | locus YPL240C, strain hsp82, active compounds read low 0.976 | locus YPL241C, strain CIN2, active compounds read low 0.998 | locus YPL256C, strain CLN2, active compounds read low 1.04 | locus YPR119W, strain clb2, active compounds read low 1.01 | locus YPR141C, strain kar3, active compounds read low 1.01 | locus YPR163C, strain tif3, active compounds read low 0.994 | locus YPR167C, strain met16, active compounds read low 1.02 | strain wtn01, active compounds read low 1.01
